From the supplement of paper PMC3414501
Counter-ions that a name gives are not always drawn.

Columns and labels:
[1] = test system: S. cerevisiae SK1 pCDA2-eGFP (USY613), sporulating; assay: CDA2-GFP sporulation assay sensitivity score (z-score vs DMSO controls); higher = stronger inhibition of sporulation, active = hit call of the paper;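 further: active if sensitivity score above 5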
[2] = test system: S. cerevisiae AD1-9 (efflux-pump deficient), vegetative growth in YPD; assay: growth sensitivity score (doubling time z-score vs DMSO controls); higher = slower growth, strongly negative scores also mark growth inhibition (complete suppression), active = hit call of the paper
Method in brief: (§1)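 Optical density of Saccharomyces cerevisiae cultures in microtiter plates was followed every 15 min for 24 hours after seeding at an OD600 of 0.065. Eight solvent-only wells were run per experiment. Growth sensitivity scores were found by subtracting the solvent-only mean from the compound mean and dividing by the solvent-only standard deviation.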

[3] = test system: S. cerevisiae BY4741 (wild-type), vegetative growth in YPD; assay: as above
Method in brief: as §1

Structure (SMILES) | CDA2-GFP sporulation assay sensitivity score [1] | growth sensitivity score [2] | growth sensitivity score [3]
N#Cc1ccc(C(c2ccc(C#N)cc2)n2cncn2)cc1 [Letrozol] (stock concentration (mM, diluted 1:100): 10) | 1.08 (inactive) | 20.4 (active) | -0.45 (inactive)
CO[C@H]1/C=C/O[C@@]2(C)Oc3c(C)c(O)c4c(O)c(c(/C=N/N5CCN(C6CCCC6)CC5)c(O)c4c3C2=O)NC(=O)/C(C)=C\C=C\[C@H](C)[C@H](O)[C@@H](C)[C@@H](O)[C@@H](C)[C@H](OC(C)=O)[C@@H]1C [Rifapentine] (stock concentration (mM, diluted 1:100): 10) | 14.2 (inactive) | -0.99 (inactive) | 0.15 (inactive)
Cc1[nH]c(=O)c(C#N)cc1-c1ccncc1 [Milrinone] (stock concentration (mM, diluted 1:100): 10.1) | -1.34 (inactive) | -2.83 | -0.97 (inactive)
O=C1CCc2ccc(OCCCCN3CCN(c4cccc(Cl)c4Cl)CC3)cc2N1 [Aripiprazole] (stock concentration (mM, diluted 1:100): 10) | -0.09 (inactive) | 18.5 (active) | 117 (active)
CCc1c2c(nc3ccc(OC(=O)N4CCC(N5CCCCC5)CC4)cc13)-c1cc3c(c(=O)n1C2)COC(=O)[C@]3(O)CC [Irinotecan hydrochloride] (stock concentration (mM, diluted 1:100): 8.7) |  | 2.14 (active) | -1.27 (inactive)
COc1ccc2c3c1O[C@H]1C[C@@H](O)C=C[C@@]31CCN(C)C2 [Galanthamine] (stock concentration (mM, diluted 1:100): 8.8) | -0.36 (inactive) | -1.27 (inactive) | 0.11 (inactive)
NC(N)=NC(=O)c1nc(Cl)c(N)nc1N (stock concentration (mM, diluted 1:100): 8.2) | 6.05 (active) | 4.88 (active) | 1.27 (inactive)
Cc1cn([C@H]2C=C[C@@H](CO)O2)c(=O)[nH]c1=O [Stavudine] (stock concentration (mM, diluted 1:100): 10) | -1.16 (inactive) | 0.68 (inactive) | 0.1 (inactive)
CCN1CC(CCN2CCOCC2)C(c2ccccc2)(c2ccccc2)C1=O (centres undefined) [Doxapram hydrochloride] (stock concentration (mM, diluted 1:100): 10.4) | -0.58 (inactive) | -0.91 (inactive) | -0.29 (inactive)
O=C(O)CCNC(=O)c1ccc(/N=N/c2ccc(O)c(C(=O)O)c2)cc1 [Balsalazide] (stock concentration (mM, diluted 1:100): 10) | 1.1 (inactive) | -1.86 (inactive) | -1.09 (inactive)
COc1ccc(-c2oc3c(CC=C(C)C)c(O[C@@H]4O[C@H](CO)[C@@H](O)[C@H](O)[C@H]4O)cc(O)c3c(=O)c2O[C@@H]2O[C@@H](C)[C@H](O)[C@@H](O)[C@H]2O)cc1 [Icariin] (stock concentration (mM, diluted 1:100): 10) | -1.61 (inactive) |  | -1.71 (inactive)
COc1ccc(CCN(C)CCCC(C#N)(c2ccc(OC)c(OC)c2)C(C)C)cc1OC (centres undefined) (stock concentration (mM, diluted 1:100): 10) | 2.38 (inactive) |  | 0.01 (inactive)
COc1ccnc(C[S+]([O-])c2nc3cc(OC(F)F)ccc3[nH]2)c1OC (centres undefined) [Pantoprazole sodium] (stock concentration (mM, diluted 1:100): 10) | 0.75 (inactive) | -2.1 | -0.44 (inactive)
CN1CCN(c2nc3cc(C(F)(F)F)ccc3n3cccc23)CC1 (stock concentration (mM, diluted 1:100): 10) |  |  | 351 (active)
C[C@H]1COc2c(N3CCN(C)CC3)c(F)cc3c(=O)c(C(=O)O)cn1c23 [Levofloxacin] (stock concentration (mM, diluted 1:100): 10) | -0.01 (inactive) |  | -0.66 (inactive)
COc1ccccc1N1CCN(CC(O)COc2cccc3ccccc23)CC1 (centres undefined) [Naftopidil] (stock concentration (mM, diluted 1:100): 10) | 9.59 (active) |  | 7.62 (active)
Oc1ccc(C2CNCCc3c2cc(O)c(O)c3Cl)cc1 (centres undefined) [Fenoldopam mesylate] (stock concentration (mM, diluted 1:100): 7.7) | -0.81 (inactive) | -1.09 (inactive) | -0.74 (inactive)
